# From PubChem
# Compounds with a hit are over-represented: about 12% of the library has one in this group of screens.
# PLK1 PBD block: qHTS for Inhibitors of PLK1-PDB (polo-like kinase 1 - polo-box domain): Primary Screen; Serine/threonine-protein kinase PLK1 (Homo sapiens), P53350; actives 2.8% (n = 360,000); Potency, µM, without a hit: max response, negative = inhibition, actives largely listed as inhibitors; Plk1 PBD binding of FITC phosphopeptide, fluorescence polarization; further: series mostly up to about 57 µM; on the % scale 0 is the no-effect control and ±100 the full control effect; nearly all actives have a fitted effect of over 65% in size
# BAZ2B inh: qHTS Assay for Inhibitors of BAZ2B | AlphaScreen BAZ2B-H3K14Ac peptide displacement | Bromodomain adjacent to zinc finger domain protein 2B (Homo sapiens), Q9UIF8 | actives 4.4% (n = 360,000) | AID 504333, 2011 | Potency, µM (doses to about 114 µM), inactives show at the top dose activity change, negative = inhibition, hits mostly inhibitors; further: on the % scale 0 is the no-effect control and ±100 the full control effect; nearly all actives have a fitted effect of over 60% in size
#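 AlphaScreen displacement of biotin-H3(5-23)K14Ac peptide (50 nM final) from BAZ2B (50 nM final) in PBS pH 7.4, 0.01% Tween-20; complex preformed 30 min RT, then compounds (top 110 uM) 30 min RT, beads 20 min dark.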
# JMJD2A Tudor: qHTS Assay for Inhibitors of JMJD2A-Tudor Domain; Lysine-specific demethylase 4A (Homo sapiens), O75164; AlphaScreen JMJD2A-Tudor / H3K4me3 peptide binding; Potency, µM (titrated, usually from 114 µM), for inactives: at the top dose activity change, negative = inhibition, hits mostly inhibitors; actives 4.4% (n = 390,000); AID 504339, 2011; further: on the % scale 0 is the no-effect control and ±100 the full control effect; nearly all actives have a fitted effect of over 50% in size
# Sfp PPTase inh: qHTS Assay for Inhibitors of Bacillus subtilis Sfp phosphopantetheinyl transferase (PPTase); 4'-phosphopantetheinyl transferase ffp (Bacillus subtilis), Q9F4F7; Biochemical Sfp PPTase activity, qHTS; Potency, µM, for inactives: largest response in the series, negative = inhibition, hits mostly inhibitors; actives 3.5% (n = 310,000);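 further: the enzyme is Sfp with the accession as filed and its product quenches rhodamine fluorescence; 0% = enzyme reaction without inhibitor and -100% = no enzyme wells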
#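 Reaction rates are the 30-min fluorescence difference (ex 525, em 598 nm) in wells containing 15 nM Sfp, 5 uM rhodamine-CoA and 12.5 uM BHQ-2-YbbR at pH 7.6 with 10 mM MgCl2.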
# HP1b binding inh: HTS for Inhibitors of HP1-beta Chromodomain Interactions with Methylated Histone Tails. AID 540317, 2011. AlphaScreen HP1-beta / biotin-H3K9me3 peptide binding. Chromobox protein homolog 1 (Homo sapiens), P83916. Potency, µM (top dose mostly 114 µM), without a hit: top-dose activity change, negative = inhibition, most hits filed as inhibitors. actives 0.56% (n = 390,000); further: nearly all actives have a fitted effect of over 70% in size
# Target sequence (P83916 whole entry, looked up): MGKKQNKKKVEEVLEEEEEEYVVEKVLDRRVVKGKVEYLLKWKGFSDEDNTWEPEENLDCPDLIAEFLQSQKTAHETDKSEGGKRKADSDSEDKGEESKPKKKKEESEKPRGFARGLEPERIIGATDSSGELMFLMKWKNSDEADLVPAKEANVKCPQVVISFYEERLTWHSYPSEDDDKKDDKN
#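 AlphaScreen: HP1-beta (50 nM) preformed 30 min with biotin-H3(1-18)K9me3 peptide (50 nM) in PBS pH 7.4, 0.01% Tween-20. Compound added for 30 min at RT, then streptavidin donor/nickel chelate acceptor beads (10 ug/mL) for 30 min.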
# G9a block: qHTS Assay for Inhibitors of Histone Lysine Methyltransferase G9a. Histone-lysine N-methyltransferase EHMT2 (Homo sapiens), Q96KQ7. G9a H3K9 monomethylation, AlphaScreen, 2 h. Potency, µM (series often up to 102 µM), inactives show at the highest dose activity, negative = inhibition, most hits filed as inhibitors. actives 8.8% (n = 350,000); further: on the % scale 0 is the no-effect control and ±100 the full control effect; nearly all actives have a fitted effect of over 75% in size
# Target sequence (Q96KQ7 913-1193 limits assumed): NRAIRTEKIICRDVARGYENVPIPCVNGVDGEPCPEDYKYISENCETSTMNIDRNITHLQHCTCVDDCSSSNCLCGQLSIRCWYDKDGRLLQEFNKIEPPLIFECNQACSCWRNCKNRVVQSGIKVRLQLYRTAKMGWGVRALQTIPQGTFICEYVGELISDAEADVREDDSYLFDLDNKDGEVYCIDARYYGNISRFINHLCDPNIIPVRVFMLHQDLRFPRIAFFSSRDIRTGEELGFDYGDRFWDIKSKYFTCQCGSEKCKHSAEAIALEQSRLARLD
#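 G9a (20 nM) was preincubated 15 min with compound, then reacted 2 h at room temperature with 500 nM biotin-H3K9 peptide and 20 µM SAM. Monomethyl-H3K9 detected by AlphaScreen using anti-H3K9me1 antibody.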
# The depositor's hits bear a star; ? = inconclusive; nt = no result shown; [ ] = another dose, or the depositor's remark. The call rests on the fitted dose curve; in most records, active means well fitted curve in the direction sought with a large enough effect; inconclusive means small, poorly fitted or top-dose-only effect, or another doubt; inactive means no such curve, though single readings can be large; an effect the other way counts as inactive or inconclusive. Potency means the concentration at half of the fitted maximal effect.
SMILES,PLK1 PBD block,BAZ2B inh,JMJD2A Tudor,Sfp PPTase inh,HP1b binding inh,G9a block
O=C(O)CN1C(=O)/C(=C\c2ccccc2OCc2ccc(Cl)cc2)SC1=S,30µM*,?,?,-13%,-4%,2%[2.33 µM]
Cc1cc(-c2ccccc2)[nH]c(=O)c1C#N,-5%,-2%,-2%[57.1 µM],19%,51%,-2%
C/C(=N\Nc1ccccc1)c1cc2ccccc2oc1=O,-11%,-24%,?,-8%,1%,35µM*
Cc1cccc(CSc2ccc(S(=O)(=O)N3CCCC3)cn2)c1,-13%,54%,80%,nt,141%,14µM*
OC[C@@H]1CN(Cc2ccc(-c3ccccc3)cc2)C[C@H](n2cnc3c(N4CCOCC4)ncnc32)O1,8%,nt,nt,nt,nt,nt
CO[C@H]1COC(=O)[C@@H](C)COC(=O)[C@@H](OCc2ccccc2)/C=C\[C@@H]1C,nt,nt,nt,20%,nt,nt
CCOc1ccccc1NC(=O)COC(=O)/C=C/c1cccs1,3%,nt,26%,nt,48%,nt
CN(C(=O)CSc1nc(-c2ccccc2)c(-c2ccccc2)o1)C1CCS(=O)(=O)C1 (stereo not given),30µM*,?,?,6%,?,?
O=C(CSc1nn(-c2ccccc2)c(=S)s1)Nc1ncccn1,-5%,-24%,-13%,-2%,24%,-21%
CC(=O)Nc1cccc(NC(=O)CCc2ccccc2)c1,-14%,-31%,-9%,5%,5%,?
CCc1ccc(NC(=O)C(CC)Sc2nc3cc4c(cc3c(=O)n2Cc2ccco2)OCO4)cc1 (stereo not given),-13%,4%,-25%,45µM*,5%,-12%
O=[N+]([O-])c1cccc(/C=N/n2cnnc2)c1O,-12%,-7%,-16%,-18%,48%,15%[59 µM]
Cc1ccc(S(=O)(=O)Oc2ccc(/C=N/NC(=O)c3nn(C)cc3Cl)cc2)cc1,0%,-1%,-5%,10%,21%,-11%[59 µM]
COc1ccccc1C(=O)NC(=O)COC(=O)CCOc1cc(C)ccc1C,0%,6%,31%,-7%,73%,55%
Cc1ccc(NC(=O)Cn2cc(S(=O)(=O)N3CCCC3)c(S(=O)(=O)N3CCCC3)c2)cc1C,nt,2%[57.1 µM],-15%,nt,27%,-5%[59 µM]
NC(CSSCC(N)C(=O)O)C(=O)O (stereo not given),nt,nt,nt,7%,nt,26%[59 µM]
O=C(CSCc1cnn(-c2ccccc2)c1-n1cccc1)Nc1ccc(F)cc1F,nt,-33%,-20%,nt,12%,-28%[59 µM]
CC1CN(CCOCCSc2ccc(Cl)cc2)CC(C)O1 (stereo not given),-2%,50µM*,8.9µM*,-25%,?,?
Cn1c(N)c(C(=O)Nc2ccc(-c3ccccc3)cc2)sc1=S,15µM*,50µM*,50µM*,3.2µM*,?,8.9µM*
COc1ccccc1C1C2=C(CC(C)(C)CC2=O)Nc2nnnn21 (stereo not given),3%,-28%,-14%,6%,9%,28µM*
O=C(CSc1n[nH]c(=O)n1Cc1ccccc1)Nc1ccc(N2CCOCC2)cc1,-6%,4%,-12%,nt,6%,56µM*
Cc1cc(C2N=C(N)Nc3nc4ccccc4n32)c(C)n1-c1ccccc1Cl (stereo not given),-1%,?,?,2.8µM*,-6%,?
CCC(NC(=O)Nc1cccc(C)c1)c1c(-n2cccc2)sc2c1CCN(C)C2 (stereo not given),nt,-38%,?,nt,3%,-31%[59 µM]
CC(OCCN(C)C)C(=O)C12CC3CC(CC(C3)C1)C2 (stereo not given),-2%,-4%,-1%,20%,22%,-9%
COc1ccc(NC(=O)CSC2=Nc3ccccc3C3=NC(CC(=O)NCc4ccc5c(c4)OCO5)C(=O)N23)cc1 (stereo not given),nt,-23%,-30%,nt,-2%,4%[59 µM]
SMILES,PLK1 PBD block,BAZ2B inh,JMJD2A Tudor,Sfp PPTase inh,HP1b binding inh,G9a block
Cc1c(C#N)c(NC(=O)CCl)n(Cc2ccccc2)c1C,0%,?,-1%,8%,10%,56µM*
CCOc1ccc2nc(Cl)c(C3CC(c4ccc(C)cc4)=NN3C(=O)CCC(=O)O)cc2c1 (stereo not given),nt,?,79µM*,nt,-12%,3%[59 µM]
CC(=O)NS(=O)(=O)c1ccc2sc(C)nc2c1,-13%,-25%,-7%,79µM*,25%,-7%
Cc1nn(C(C)C(=O)NC2CCCCC2)c(=O)c2nn(-c3ccccc3)c(C)c12 (stereo not given),2%,-1%,7%,7%,23%[57 µM],13%
Cc1cc(/C=N/n2cnnc2)c(C)n1-c1ccc(OCc2ccccc2F)cc1,-3%,?,56µM*,-17%,?,?
CCOC(=O)c1c(SCC(=O)Nc2nccs2)nc(C)c(C)c1C,3%,2%,9%,6%,22%,-20%
Cc1cc(/C=C2/NC(=O)NC2=O)c(C)n1-c1ccc(C#N)cc1,19µM*,?,-17%[11.4 µM],-9%,-15%,?
CCCc1cc(=O)[nH]c(SCC(=O)N(Cc2ccccc2)C(C)C)n1,-4%,?,3%,10%,25%,1µM*
CCSCCNC(=O)c1cc(-n2cnnc2)ccc1Cl,-7%,1%,-7%,-1%,36%,2.5µM*
O=C(COC(=O)c1ccc(NC(=O)C2CC=CCC2C(=O)O)cc1)c1ccccc1 (stereo not given),-1%,?,-4%,7%,24%,-47%
COc1cccc(-c2nnc3n2N=C(c2ccc(OC)cc2OC)CS3)c1,nt,nt,?,45µM*,nt,nt
Cn1nc(-c2ccccn2)nc2c(=O)n(C)c(=O)nc1-2,-11%,10µM*,11µM*,50µM*,20%,14µM*
S=C(Nc1ccc2nsnc2c1)N1CCCC1,-20%,18%,-1%,14µM*,28%,nt
COc1ccccc1-c1noc(CCC(=O)Nc2ccc(C)cc2C)n1,nt,-7%,-18%,nt,18%,?
COc1ccc(OC)c(-c2nnc3n2N=C(c2ccccc2OC)CS3)c1,nt,nt,79µM*,?,nt,nt
C[N+]12CCCCC1C(COC(=O)c1ccc3c(c1)OCO3)CCC2 (stereo not given),-8%,?,20µM*,7%,?,?
CC1CN(C(=O)CCC(=O)NCCCN2CCN(Cc3ccccc3)CC2)c2cc(Cl)ccc2O1 (stereo not given),-5%,-15%,-12%,11%,18%,nt
Cc1ccc(OCc2nc(-c3ccccc3)no2)cc1,12µM*,125%,-3%[11.4 µM],1%,83%,440%
COc1ccc2cc(C(c3nnnn3CC3CCCO3)N3CCOCC3)c(=O)[nH]c2c1 (stereo not given),1%,-1%,-12%,7%,18%,17%
O=S(=O)(c1cccc(C(F)(F)F)c1)N1CCC(Oc2ccc(-n3cnnn3)cc2)CC1,nt,2%,-9%,nt,46%,9%[59 µM]
